# Screening results as filed in PubChem BioAssay.
# The list is not random: actives were taken first. Their share in the collection is about 1.6%.
# KCNQ2 enhance = enhances the rat KCNQ2 potassium channel; O88943; AID 2239; B-score at 10 µM; 310,000 tested, 0.54% active; CHO-K1 KCNQ2, FluxOR thallium flux fluorescence; active compounds read high;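 active = fluorescence ratio B-score at least 3 SD of library B-scores, with initial fluorescence B-score within 3 of them, cut at about 5.3 in these data; same plate scores as AID 2156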;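 also: B-score of peak minus minimum over baseline fluorescence ratio after K+ and Tl+ stimulus; positive B-score means potentiation of KCNQ2 with more thallium influx and brighter signal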
# Target sequence (O88943 whole entry, looked up): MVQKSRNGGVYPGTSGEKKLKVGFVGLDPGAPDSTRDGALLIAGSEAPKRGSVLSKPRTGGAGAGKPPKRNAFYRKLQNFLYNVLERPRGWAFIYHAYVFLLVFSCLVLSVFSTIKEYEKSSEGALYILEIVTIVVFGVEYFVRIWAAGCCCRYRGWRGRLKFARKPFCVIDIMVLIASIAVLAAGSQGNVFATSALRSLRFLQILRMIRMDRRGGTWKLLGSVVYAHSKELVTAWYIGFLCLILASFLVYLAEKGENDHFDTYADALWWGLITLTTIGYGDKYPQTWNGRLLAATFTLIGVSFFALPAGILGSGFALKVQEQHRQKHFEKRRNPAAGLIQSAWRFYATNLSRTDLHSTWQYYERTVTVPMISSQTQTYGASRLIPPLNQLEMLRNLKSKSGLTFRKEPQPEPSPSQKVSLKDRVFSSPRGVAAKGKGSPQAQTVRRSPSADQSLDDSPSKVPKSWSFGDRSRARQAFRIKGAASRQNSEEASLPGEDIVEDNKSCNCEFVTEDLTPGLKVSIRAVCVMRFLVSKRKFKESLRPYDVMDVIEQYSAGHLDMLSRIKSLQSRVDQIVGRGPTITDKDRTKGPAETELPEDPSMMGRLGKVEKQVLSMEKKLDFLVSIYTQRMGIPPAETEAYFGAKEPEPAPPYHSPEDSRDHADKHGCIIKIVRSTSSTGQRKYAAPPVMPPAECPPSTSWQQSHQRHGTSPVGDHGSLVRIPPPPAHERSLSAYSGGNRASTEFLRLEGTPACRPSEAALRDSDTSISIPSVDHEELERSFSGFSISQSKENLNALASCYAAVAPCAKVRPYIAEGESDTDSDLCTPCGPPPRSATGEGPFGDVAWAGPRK
# KCNQ2 block = KCNQ2 (rat) channel inhibition | O88943 | B-score at 10 µM | 310,000 tested, 1.1% active | CHO-K1 KCNQ2, FluxOR thallium flux, 20 min; active compounds read low;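 active = fluorescence ratio B-score at most minus 3 library SDs, with starting brightness B-score within 2 library SDs, cut at about -5.5 in these data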
# Hits are given with their value; . = inactive; / = no result given.
SMILES,KCNQ2 enhance,KCNQ2 block
CCC1CCCCN1CCCNC(=O)c1ccc2c(=O)n(CCOC)c(=O)[nH]c2c1 (stereo not given),.,.
Clc1cccc(-c2nc(NCCCN3CCOCC3)c3ccccc3n2)c1,/,.
Cc1ccccc1C(=O)NC1CCN(C(=O)Nc2ccccc2Cl)CC1,.,.
COc1ccccc1C(=O)Nc1ccnn1C1CCN(C(=O)c2ccoc2C)CC1,.,.
C=CCc1c(C)nc2ccc(C(=O)OCC)cc2c1Cl,/,.
CC1(C)CN2C(=S)N(c3ccccc3)C(c3ccccc3)N2C1 (stereo not given),.,-5.6
COc1ccc(C=O)cc1COc1ccccc1F,/,.
Cc1ccccc1NC(=O)c1cc(C(=O)c2cc(Cl)ccc2O)cn(-c2ccccc2C)c1=O,.,-5.6
CCOC(=O)c1cc(C)n(S(=O)(=O)c2ccc(C)cc2)c1C,.,-6.6
Cc1cc(C(=O)CSc2ccc(F)cc2)cc(C)c1OC(=S)N(C)C,.,-6
Cc1cc(C)n(-c2nc(SCC(=O)O)c3c4c(sc3n2)COC(C)(C)C4)n1,/,.
O=[N+]([O-])c1cc(O)c2ncccc2c1,10.1,.
COc1ccc(SCC(=O)c2cc(C)c(OC(=S)N(C)C)c(C)c2)cc1,/,.
COc1ccc(NC(=O)COC(=O)CCCc2c[nH]c3ccccc23)cc1OC,/,.
Cc1sc(-n2c(C)ccc2C)c(C#N)c1C,/,.
Cc1ccc(N=Cc2cc(Cl)cc(Cl)c2O)nc1,12,.
O=S(=O)(c1ccccc1Cl)N1CCCC1c1nc(-c2cccc(Cl)c2)no1 (stereo not given),.,-6.3
Cc1ccc(NC(=O)C2Cc3ccccc3CN2C(=O)c2ccccc2)cc1Cl (stereo not given),.,-6.1
O=C(Nc1cccc(S(=O)(=O)NC2=NCCC2)c1)c1cc(Cl)ccc1[N+](=O)[O-],/,.
COC(=O)c1ccc(C2NCCc3cc(OC)c(OC)cc32)cc1 (stereo not given),/,.
O=C(NCCCN1CCOCC1)c1c(F)c(F)c(F)c(F)c1F,/,.
O=C(Cn1nc(-c2ccccc2)nc1-c1ccccc1)OC1CCCCC1,.,-6.09
COC(=O)C(CC(=O)c1ccc(Br)cc1)n1ccnc1 (stereo not given),.,-6.2
COc1ccc(Cn2c(/C=C/c3ccccc3)nc3ccccc32)cc1,/,.
O=C(Cc1ccc(Cl)cc1)Nc1ccccc1Sc1ccccc1,7.8,.
SMILES,KCNQ2 enhance,KCNQ2 block
CCOc1cc(C2C(C(=O)c3ccco3)=C(O)C(=O)N2CC2CCCO2)ccc1O (stereo not given),/,.
Cc1ccccc1COC[C@H](CC(C)C)N1CCN(C(=O)c2cccc(C(F)(F)F)c2)CCC1=O,.,-6.9
Cc1ccc(-c2cc(C(=O)NCCN3CCOCC3)c3ccccc3n2)o1,/,.
CCOc1ccc(N(CC(=O)NC2CC2)S(=O)(=O)c2ccc(C)cc2)cc1,/,.
O=C1CCN(CCc2ccccc2)CCN1[C@H](CSc1ccccc1)c1ccccc1,/,.
CCN(CC)S(=O)(=O)c1cc(-c2nnc(-c3ccc(Br)cc3)o2)ccc1Br,.,-7
Cc1ccc(SCc2nc(N)nc(Nc3ccccc3C)n2)cc1C,6.7,.
Cc1sc2nc(SCc3nc(-c4ccccc4)no3)n(-c3ccccc3)c(=O)c2c1C,.,-9
CCN1CCN(C(=S)Nc2cc(S(=O)(=O)N(CC)CC)ccc2C)CC1,.,.
CCOc1c(C)cnc2c1c(=O)n(Cc1cccc(Cl)c1)c(=O)n2C,/,.
CSc1ccc(CN(C)CC(=O)NCc2ccccc2)cc1,/,.
CCOc1ccc(S(=O)(=O)c2cn(C)c3cc(OC)c(OC)cc3c2=O)cc1,/,.
O=C(Cc1ccccc1)NC1CCSc2ccccc21 (stereo not given),.,-5.8
CCC(CC)NC(=O)c1oc2ccccc2c1COc1ccccc1,/,.
O=S(=O)(c1ccc(Cl)cc1)N1CCN(C(=S)NCC2CCCO2)CC1 (stereo not given),.,.
CC1Nc2ccc(C(=O)NC3CCCCC3)cc2NC1=O (stereo not given),/,.
CCC(=O)Nc1ccc(SC#N)cc1C,.,.
COc1ccc(S(=O)(=O)NC(C)C)cc1C(=O)N1CCOCC1,/,.
CCOC(=O)c1c(N2C(=O)Nc3ccccc3N2O)n[nH]c1-c1cccc(Cl)c1,10,.
O=C(NCC(c1ccco1)N1CCc2ccccc2C1)C(=O)Nc1cc(F)ccc1F (stereo not given),.,-6.2
COc1ccccc1C(=O)Nc1ccc2c(c1)n(C)c(=O)n2C,/,.
COc1cccc(NC(=O)n2nc(N)cc2-c2ccc(Cl)cc2)c1,.,-5.71
CCCCN(Cc1ccco1)C(=O)C1CCCN(c2ncnc3c2nc2n3CCCCC2)C1 (stereo not given),/,.
O=C(COc1ccccc1Cl)Nc1ccccc1C(=O)N1CCCCC1,.,-5.99
O=S1(=O)NC(=NCCc2ccccn2)c2ccccc21,.,.
SMILES,KCNQ2 enhance,KCNQ2 block
COC(=O)CNC(=O)c1sc2ncn(CC(=O)Nc3ccc(C)c(Cl)c3)c(=O)c2c1C,.,.
CC(C(=O)NCc1ccc(Cl)cc1)n1cccc1C(=O)c1ccccc1 (stereo not given),.,.
O=C(NCC1CCCO1)c1cc(-c2ccccc2)nc2ccc(Br)cc12 (stereo not given),.,-7.4
CCN(C(=S)NC(=O)c1ccccc1Br)C1CCCCC1,11.7,.
Cc1oc(-c2ccccc2F)nc1CN1CCC(C(=O)NC2CCCc3ccccc32)CC1 (stereo not given),.,-7.33
Cc1cc(C)c2c(=O)[nH]c(SCC(=O)c3ccc(F)c(C)c3)nc2n1,.,.
COc1cc(OC)cc(C(=O)N2CCC(C(=O)Nc3ccc4c(c3)OCCO4)CC2)c1,/,.
O=C(O)CCCNC(=O)OCc1ccccc1,/,.
CNC(=O)Cn1nc(-c2ccc(Cl)cc2)c2ccccc2c1=O,.,.
COc1ccc(OC)c(NC(=O)c2c3c(nc4ccccc24)CCC3)c1,.,-6.09
CC1CCCCC1Nc1nc2ccc(Cl)cc2n2cnnc12 (stereo not given),/,.
O=C(CC1Nc2c3ccccc3nc(=S)n2C1=O)NC1CCCCC1 (stereo not given),.,.
Cc1cccc(NS(=O)(=O)c2ccc(C(=O)NCC(c3ccco3)N(C)C)cc2)c1C (stereo not given),/,.
COc1ccc(N2CCN(c3nc4ccccc4n3CC(=O)c3ccccc3)CC2)cc1,.,-6.3
CC1(C)C(C=C(Cl)Cl)C1C(=O)N1CCN(c2ccccc2)CC1 (stereo not given),.,-5.7
O=C(CSc1nc2ccccc2s1)NCc1cc([N+](=O)[O-])ccc1O,.,.
COc1cc2ccccc2cc1C(=O)OCC(=O)N(CC(C)C)c1c(N)n(Cc2ccccc2)c(=O)[nH]c1=O,/,.
CCOc1ccc(N(C(=O)CNS(=O)(=O)c2ccccc2)C(CC)C(=O)NCc2ccco2)cc1 (stereo not given),.,.
NCCNc1ccc(C(=O)N2c3ccccc3Sc3ccccc32)cc1[N+](=O)[O-],.,-8.1
Cc1onc(-c2c(Cl)cccc2Cl)c1/C(N)=N/OC(=O)C(C)(C)C,.,.
Cc1cc(C)c2nc(NNC(=O)c3ccc(S(=O)(=O)N4CCCC(C)C4)cc3)sc2c1 (stereo not given),.,.
Cc1ccc(NCc2ccccc2OCc2ccccc2F)cc1,/,.
